Each structure is given as a SMILES string. Results filed as inconclusive are left out. Values without a mark were called inactive. The source made the active and inactive calls. Calls come from the whole dose curve; as a rule, active = well fitted cell-killing curve with a large enough effect in the repeat runs; inconclusive = weak or mixed curves, or effect the other way; inactive = flat fitted curve, though single readings scatter.
% is set by controls: 0 for no effect and ±100 for the full control effect; potency is the fitted concentration of half-maximal effect.

The assay can be described thus: qHTS assay to identify small molecule agonists of the androgen receptor (AR) signaling pathway in the presence of an antagonist - cell viability counter screen (AID 1259379). Note: nearly all actives have a fitted effect of over 25% in size. The conditions noted are these: MDA-kb2 viability, CellTiter-Fluor, 16 h; series mostly up to 92.4 µM; activity change, negative = cytotoxicity: at the top concentration. From the text: National Center for Advancing Translational Sciences [NCATS]
NIH Chemical Genomics Center [NCGC]
U.S. Environmental Protection Agency [EPA]
National Institutes of Environmental Health Sciences [NIEHS]
National Toxicology Program [NTP]
U.S. Food and Drug Administration [FDA]
Androgen receptor (AR) is an important member of nuclear receptor family. Its signaling plays a critical role in AR-dependent prostate cancer and other androgen related diseases. Considerable attention has been given in the past decades to develop methods to study and screen for the environmental chemicals that have the potential to interfere with metabolic homeostasis, reproduction, developmental and behavioral functions. Therefore AR binding assay for screening against androgen agonists and antagonists can be used to identify potential endocrine disruptors.
MDA-kb2 cells (from ATCC, deposited by Wilson et al.) are human breast carcinoma cells that were stably transfected with a luciferase reporter gene under control of the MMTV promoter that contains response elements for both androgen receptor (AR) and glucocorticoid receptor (GR). This particular screening for measuring luciferase reporter gene activity using MDA-kb2 cells against Tox21 10K library compounds is a confirmation study on agonist mode screening in the presence of AR-antagonist compound (Nilutamide) at 3.0uM final concentration. The cytotoxicity of the compounds was tested in parallel by measuring the cell viability using CellTiter-Fluor assay system (Promega, Madison, WI) in the same wells.
Tox21 Assay Protocol Summary:
MDA-kb2 cells (cells cultured without CO2) were dispensed at 3,000 cells/well in 4uL of culture medium into white wall/solid-bottom 1536-well plates (Corning Life Sciences, Corning, NY) using a Multidrop Combi (Thermo Fisher Scientific Inc., Waltham, MA) dispenser. The assay plates were incubated at 37C and 0% CO2 for 5hr. One uL of 3.0uM (final concentration) Nilutamide or assay buffer was added using two separate tips of Flying Reagent Dispenser (FRD, Aurora Discovery, San Diego, CA). Then 23nL of compounds dissolved in DMSO at 15 concentrations and positive controls were transferred to the assay plates using a Pintool station (Wako, San Diego, CA). The assay plates were incubated at 37C and 0% CO2 for 16 hr. After 15hr incubation at 37C, 1uL/well CellTiter-Fluor reagent (Promega Corporation) was added to each well of the assay plates using FRD. After 1hr incubation at 37C and 0% CO2, the fluorescence signal was measured using a ViewLux plate reader (PerkinElmer, Shelton, CT).
Background: Quantitative high-throughput screening tests each substance at several concentrations.
As to `O=c1oc2cc(O)ccc2c2oc3cc(O)ccc3c12`, the “activity change, negative = cytotoxicity” value was -0.247%.
Same read-out and setting: the same measure for `Cc1ccc(O)c(O)c1`: -11.3%.
Take `O=C(O)O`: the activity change, negative = cytotoxicity is -0.506% [at 8.39 µM].
On the same count and under the same terms, under `CC(C)Cn1cnc2c(N)nc3ccccc3c21` stands -7.59% [at 19 µM]; under `CC(CO)Oc1ccccc1` (stereo not given), 0.377%.
The same measure, in the same setting: under `CCCCCCCC/C=C\CCCCCCCCN` stands -9.64% [at 42.5 µM]; under `Cc1cccc2cccnc12`, 2.12%.
Still for that read-out and setting: the same measure for `CC(C)(C)CC(C)(C)c1ccc(Nc2ccc(C(C)(C)CC(C)(C)C)cc2)cc1`: 1.22% [at 8.39 µM].
Regarding `Clc1sc(Cl)c(Cl)c1Cl`, the “activity change, negative = cytotoxicity” value was -0.299%.
Still for that read-out and setting: under `CN1CCN2c3ccccc3Cc3ccccc3C2C1` (stereo not given) stands -2.1% [at 42.5 µM]; under `CCOC(=O)Cn1cccc1-c1nc(-c2ccc(OC)cc2)c(-c2ccc(OC)cc2)s1`, 1.64% [at 42.5 µM].
The same measure, in the same setting: under `CCC(COC(=O)CCS)(COC(=O)CCS)COC(=O)CCS` stands 0.0644%.
On to `Nc1ccc(NCCO)c([N+](=O)[O-])c1`, for which the Potency was 48.6 µM (active).
With `CCCNCCC`, the “activity change, negative = cytotoxicity” value was 2.24%.
The same measure, in the same setting: the same measure for `COC(=O)c1ccccc1C`: 0.124%.
As for `S=c1nccc[nH]1`, the “activity change, negative = cytotoxicity” value is 0.504%.
Still for that read-out and setting: the same measure for `CCOc1ccc2ccccc2c1C(=O)N[C@@H]1C(=O)N2[C@@H]1SC(C)(C)[C@@H]2C(=O)O`: 0.0464% [at 42.5 µM].
Consider `O=C(O)c1cc(O)c2ccccc2c1O`, for which the Potency was 54.5 µM (active).
Turning to `O=C1c2ccccc2C(=O)N1SC1CCCCC1`, the Potency result was “inactive”.
Take `Cc1c(N)cccc1C(F)(F)F`: the “activity change, negative = cytotoxicity” value is 2.96% [at 42.5 µM].
Consider `c1ccsc1`, for which the “activity change, negative = cytotoxicity” value was -1.71%.
In the case of `CCC(=O)C(=O)CC`, the “activity change, negative = cytotoxicity” value is 0.625%.
`O=[N+]([O-])c1cccc(C(F)(F)F)c1`: the “activity change, negative = cytotoxicity” value was 0.652%.
As to `CCCCCCCC`, the “activity change, negative = cytotoxicity” value was -6.99%.
On the same count and under the same terms, under `O=C(O)CCN(C1(C(=O)NO)CCCC1)S(=O)(=O)c1ccc(Oc2ccc(F)cc2)cc1` stands 2.25%; under `Cc1cccc(C(=O)O)c1O`, 0.314% [at 42.5 µM]; under `NC(=O)c1cccc([N+](=O)[O-])c1`, -0.754%.
`CC(=O)Oc1cc2c(s1)CCN(C(C(=O)C1CC1)c1ccccc1F)C2` (stereo not given): the “activity change, negative = cytotoxicity” value was 2.8% [at 42.5 µM].
As for `C=C(CC)C(=O)c1ccc(OCC(=O)O)c(Cl)c1Cl`, the Potency was 60.7 µM (active).
For the compound `CCC(C)n1ncn(-c2ccc(N3CCN(c4ccc(OC[C@H]5CO[C@](Cn6cncn6)(c6ccc(Cl)cc6Cl)O5)cc4)CC3)cc2)c1=O` (stereo not given in full), the “activity change, negative = cytotoxicity” value was -1.04% [at 42.5 µM].
Same read-out and setting: the same measure for `CC(CCc1ccccc1)NCC(O)c1ccc(O)c(C(N)=O)c1` (stereo not given): 1.61%; for `CCc1ccc(Br)cc1`: 1.85%.
The same measure, in the same setting: the same measure for `OC1CCC(C2CCCCC2)CC1` (stereo not given): 2.08%; for `NC[C@H]1O[C@H](O[C@H]2[C@H](O[C@@H]3O[C@H](CO)[C@@H](O)[C@H]3O)C(O)[C@H](N)C[C@@H]2N)[C@H](N)[C@@H](O)[C@@H]1O` (stereo not given in full): 2.75% [at 8.39 µM]; for `Cc1ccc(-c2ccccc2)cc1`: 2.04%.
Take `CCCC(=O)OCCc1ccccc1`: the “activity change, negative = cytotoxicity” value was -0.488%.
Turning to `C=Cc1cccc(C)c1`, the Potency result was “inactive”.
With `C#Cc1ccc(-c2ccccc2F)cc1`, the “activity change, negative = cytotoxicity” value is -5.84% [at 42.5 µM].
On the same count and under the same terms, under `OCC(F)(F)F` stands -0.741%; under `O=S(=O)(O)c1ccc(Nc2nc(Nc3ccc(/C=C/c4ccc(Nc5nc(Nc6ccc(S(=O)(=O)O)cc6)nc(N(CCO)CCO)n5)cc4S(=O)(=O)O)c(S(=O)(=O)O)c3)nc(N(CCO)CCO)n2)cc1`, 10.7% [at 42.5 µM].

Values taken from PubChem BioAssay (Tox21).
